A selection: hits, their analogues and other compounds. The true share with any hit is near 1.5%.
AID504770: E. coli YBA685 growth inhibition, screen for V. cholerae RctB inhibitors. 130,000 tested, 0.27% active. z-score (concentration not given with the values). E. coli YBA685 rctB-dependent plasmid, OD600 growth, 3 h; active compounds read low. AID 504770; in the data active means z-score below about -2, passing the limit was not always enough
PV pol inh: inhibitors of poliovirus RNA polymerase binding and polymerization; P03300; poliovirus polymerase elongation, fluorescence polarization; active compounds read low; % elongation, % (compound at 16.7 µg/mL); 150,000 tested, 0.66% active; AID 588519; in the data active means % elongation below about 90%
Target sequence (P03300 1749-2209 limits assumed): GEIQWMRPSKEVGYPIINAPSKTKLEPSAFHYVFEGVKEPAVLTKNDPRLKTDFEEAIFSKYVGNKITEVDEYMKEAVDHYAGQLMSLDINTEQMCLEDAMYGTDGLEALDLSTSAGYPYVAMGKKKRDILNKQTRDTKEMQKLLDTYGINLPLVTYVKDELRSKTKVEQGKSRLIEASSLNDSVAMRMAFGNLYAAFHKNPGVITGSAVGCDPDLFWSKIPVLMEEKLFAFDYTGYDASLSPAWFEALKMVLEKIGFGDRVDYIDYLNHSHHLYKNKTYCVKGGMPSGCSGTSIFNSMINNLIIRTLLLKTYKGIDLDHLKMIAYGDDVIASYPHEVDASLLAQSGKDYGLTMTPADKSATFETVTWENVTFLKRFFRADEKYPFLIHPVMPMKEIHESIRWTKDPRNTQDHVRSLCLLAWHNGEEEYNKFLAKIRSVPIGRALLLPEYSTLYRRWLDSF
MenB inh: blocks the Mycobacterium tuberculosis MenB enzyme; AID 540299; MenB enzyme assay, absorbance read-out; P9WNP5; 100,000 tested, 0.43% active; inhibition, % (test concentration not listed); in the data active means inhibition above about 21%, passing the limit was not always enough
Mtb MbtI inh: MbtI salicylate synthase inhibition. 100,000 tested, 0.89% active. P9WFX0. inhibition, % (no concentration beside the values). purified MbtI enzyme, fluorescence intensity read-out; in the data active means inhibition mostly above about 56%, no sharp cut-off; inactive means mostly below about 77%
Hits are given with their value; . = inactive; / = no result shown.

SMILES	AID504770	PV pol inh	MenB inh	Mtb MbtI inh
CN(C)C(=S)Nc1ccc2c(c1)OCO2	.	.	.	92
CCN(CC)C(=O)CN1C(=O)COCC1=O	.	.	26	.
CCN(CC)C(=O)Oc1cc(C(F)(F)F)nc(-c2ccc(Cl)cc2)n1	.	/	/	/
S=c1cc(-c2ccccc2)ss1	.	88	.	94
N#CSC1C=CS(=O)(=O)C1 (configuration not stated)	-4.8	/	/	/
COc1cc(OC)cc(C(=O)N2CCC(C(=O)NCCc3ccccc3)CC2)c1	.	.	47.9	.
COc1ccc(Cl)cc1NC(=O)c1c(NCc2sccc2C)sc2c1CCCC2	/	70	/	/
CCn1cc(C(=O)O)c(=O)c2cc(F)c(F)cc21	.	.	.	.
N#CC(c1ccccc1Cl)N1CCOCC1 (configuration not stated)	.	/	/	/
CCOC(=O)c1c(C)n(C)c2ccc(OCC)cc12	.	.	.	/
COc1ccc2c(c1)-c1ccccc1S(=O)(=O)N2	.	.	/	.
CC(CC1CC(C)(C)OC1=O)c1nc(=S)[nH][nH]1 (configuration not stated)	.	.	.	64
O=C(COn1nnc2ccc(Cl)cc21)NCc1ccco1	.	.	.	.
COC(=O)/C=C/S(=O)(=O)c1ccc(NC(C)=O)cc1	.	.	.	67.0
CCCNC(=O)C1CCN(S(=O)(=O)c2ccccc2)CC1	.	.	.	.
O=C(O)CCCC(=O)c1ccccc1	.	.	.	.
CN(C)C=NC(=S)c1sccc1CSc1ccc(Cl)cc1	.	.	.	74
CCOc1ccccc1C(=S)N1CCOCC1	.	.	.	73.8
COc1ccc(C(=O)NCCn2cc(SCC(=O)Nc3ccccc3)c3ccccc32)cc1	-2.5	.	.	.
Cc1sc2nc(SCC(=O)c3ccc(O)cc3O)[nH]c(=O)c2c1C	.	76	.	88
COc1ccc(CCNC(=O)c2ccc3c(c2)N(Cc2ccccc2)C(=O)c2ccccc2S3=O)cc1OC (configuration not stated)	/	-15.0	/	/
COCCNC(=S)N1CCC(C(=O)c2ccc(F)cc2)CC1	.	.	37.4	.
O=C(O)CC1C(=O)NN=C2c3ccccc3N=CN21 (configuration not stated)	.	78	.	.
CS(=O)(=O)c1nc(-c2ccc(Cl)cc2)n[nH]1	.	.	.	/
Cc1[nH]n(-c2ccccc2)c(=O)c1CCC(=O)O	.	.	.	.
SMILES	AID504770	PV pol inh	MenB inh	Mtb MbtI inh
Oc1c(C(c2ccc(F)cc2)N2CCCC2)ccc2cccnc12 (configuration not stated)	.	/	/	/
CC1=NN(c2ccccc2)C(=S)/C1=C\N1CCCCC1	.	.	.	98
COc1ccc(CSc2cccc3cccnc23)cc1	.	.	/	.
CC(C)(C)CC(C)(C)NC(=O)Nc1cccc(Cl)c1	.	.	.	.
COC(=O)c1ccccc1NC(=O)CCCC(=O)O	.	.	.	.
S=c1nccc(-c2ccccc2)[nH]1	.	83	.	.
O=C(O)CCC(=O)c1ccccc1	.	75	.	.
Clc1ccc(OCCn2ccnc2)c(Br)c1	-2.7	.	.	.
CCOC(=O)c1c(NC(=O)c2ccc(S(=O)(=O)N3CCC(C)CC3)cc2)sc2c1CCN(C)C2	/	90	/	/
COc1ccc(C2C(C#N)=C(SCC(=O)Nc3ccccc3)NC3=C2C(=O)CC(C)(C)C3)cc1 (configuration not stated)	.	/	/	/
Cc1ccc(/C=C/C(=O)NCC2CCN(C(=O)/C=C/c3ccc(C)o3)CC2)o1	.	.	.	89
CCc1ccc(N2C(=O)CC(Sc3nnc(N)s3)C2=O)cc1 (configuration not stated)	.	.	.	101
O=C1CC(c2ccccc2Br)C2=C(CCCC2=O)N1 (configuration not stated)	.	/	/	/
COc1ccc(-c2nn[nH]n2)cc1	.	.	38.5	.
CCN(CC)C(=O)c1ccc(CS(=O)(=O)c2ccccc2C)o1	.	.	.	.
CC(C)Cn1cc(NC(=O)NCc2cccc(Cl)c2)c2ccccc2c1=O	/	58	/	/
CN(C)c1ccc(NC(=S)c2ccccn2)cc1	.	.	.	68
COC(=O)c1[nH]c2sc3c(c2c1N)CCCC3	.	.	.	.
O=c1cc(-c2ccccc2)ss1	.	82	.	53
Cc1cc(N2CCCC2)ccc1/C=C/C1=CCN(C)CC1	.	64	.	.
Cc1[nH]c(=S)n(C2CCCCC2)c1C	.	.	.	.
O=c1cc(-c2ccccc2)nc(Nc2nc3ccccc3o2)[nH]1	.	68.0	.	.
COC(=O)c1nc(S(C)(=O)=O)ncc1Cl	-2.7	.	.	.
CC12C=CC(O1)C1C(=O)N(c3ccccc3Cl)C(=O)C12 (configuration not stated)	.	.	/	66.2
COc1ccccc1NC(=O)Cc1noc(COC(=O)c2cccc(S(=O)(=O)N3CCc4ccccc43)c2)n1	.	.	.	.
SMILES	AID504770	PV pol inh	MenB inh	Mtb MbtI inh
COC(=O)c1cn(CC(=O)NC2CCCCCC2)c2ccccc12	.	.	31	.
CC(=O)Nc1nc(-c2ccc3c(c2)OCCO3)cs1	.	/	/	/
CC1(C)CC(NCC(=O)Nc2ccc(C(=O)O)cc2)CC(C)(C)N1	.	.	.	.
CC(C)c1ccc(C=C2C(=O)NC(=O)NC2=O)cc1	.	77.0	.	.
CC(C)[C@H](O)CC[C@@H](C)[C@H]1CC[C@H]2[C@@H]3CC=C4C[C@@H](O)CC[C@]4(C)[C@H]3CC[C@]12C	/	.	/	.
CCc1ccccc1NC(=O)C(CC)Sc1nc2ccncc2[nH]1 (configuration not stated)	.	.	.	.
S=c1nc(CCCCc2nc(=S)[nH][nH]2)[nH][nH]1	.	75.0	.	71.8
NC(=S)N(c1ccccc1)c1ccccc1	.	.	32.3	.
Cc1cc(C(=O)O)no1	.	.	32	.
O=C(OCc1c(F)cccc1Cl)c1ccco1	.	.	.	.
C=CCN(CC=C)C(=O)c1ccc(NC(=O)CC)cc1	.	.	.	.
COc1ccc(NC(=O)CC2SC(=Nc3ccccc3)N(c3ccccc3)C2=O)cc1 (configuration not stated)	.	.	.	.
COc1ccc2nc(N=C(N)N)nc(C)c2c1	.	65	.	/
COC(=O)c1c(NC(=O)CCCOc2cccc(C)c2)sc2c1C(C(=O)OC)CC2 (configuration not stated)	/	81	/	/
COc1ccc(-c2ccc(CNCCN3CCOCC3)o2)cc1Cl	.	.	32.7	.
O=c1c(=NNc2ccccc2)c(=O)c2ccccc12	.	.	.	.
COc1ccc(NC(=O)c2nc(S(C)(=O)=O)ncc2Cl)cc1Cl	.	.	.	88
O=c1[nH]cc(NCCO)c(=O)[nH]1	.	/	/	.
COc1cc(S(=O)(=O)N2CCCCC2C)c(OC)cc1Cl (configuration not stated)	.	.	.	.
CCO/C=C1/C(=O)N(Cc2ccc(OC)cc2)C(=O)c2ccccc21	.	36	.	.
N#Cc1nc(Cc2ccccc2)oc1NCc1ccco1	.	.	.	.
COC(=O)c1ccc(C(=S)NCC(OC)OC)cc1	.	79	.	87
CC(C)NS(=O)(=O)c1ccc(OCC(=O)NCc2ccco2)cc1	.	/	/	.
O=C(O)Cc1c(-c2ccc(Cl)cc2)nc2ccccc2c1C(=O)O	.	/	/	/

Source: PubChem BioAssay
